# Screens: PubChem BioAssay, several laboratories
# In the library only some 3% were active in any assay of this set; here they are far more common.
# Her2 expr inh: inhibitors of human Her2 kinase expression. P04626. SKBR-3 HER2 protein level, AlphaScreen, 18-24 h; active compounds read low. HER2 level % of control, % at 10 µM. hit rate 0.69% among 65,000;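 active = HER2 level under 5% of the carrier-only control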;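 note: 100% = DMSO carrier and 0% = 500 nM PU-H71 HSP90 inhibitor; lower value means stronger loss of Her2 protein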
# 5HT1E ag: activates the human 5-HT1E serotonin receptor; P28566; CHO 5-HT1E Ga15 NFAT-bla reporter, FRET; 0% DMSO wells, 100% control agonist wells; activation, % at 6 µM; hit rate 0.69% among 65,000;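 active = activation above a set limit, the screen-wide mean activation plus 3 SD, cut at about 8.5% in these data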;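 note: 100% = positive control agonist at 1 µM giving full maximal response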
# 5HT1a ag: agonists of human 5-HT1a serotonin receptor; CHO 5-HT1a Ga15 NFAT-bla reporter, FRET ratio; 0% basal, 100% maximal reference agonist; activation, % at 10 µM; hit rate 0.56% among 65,000; AID 567;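 active = activation above the screen-wide mean activation plus 3 SD, cut at about 19% in these data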;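 note: 0% = DMSO wells and 100% = 5-CT at EC100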
# Target sequence (P08908 whole entry, looked up): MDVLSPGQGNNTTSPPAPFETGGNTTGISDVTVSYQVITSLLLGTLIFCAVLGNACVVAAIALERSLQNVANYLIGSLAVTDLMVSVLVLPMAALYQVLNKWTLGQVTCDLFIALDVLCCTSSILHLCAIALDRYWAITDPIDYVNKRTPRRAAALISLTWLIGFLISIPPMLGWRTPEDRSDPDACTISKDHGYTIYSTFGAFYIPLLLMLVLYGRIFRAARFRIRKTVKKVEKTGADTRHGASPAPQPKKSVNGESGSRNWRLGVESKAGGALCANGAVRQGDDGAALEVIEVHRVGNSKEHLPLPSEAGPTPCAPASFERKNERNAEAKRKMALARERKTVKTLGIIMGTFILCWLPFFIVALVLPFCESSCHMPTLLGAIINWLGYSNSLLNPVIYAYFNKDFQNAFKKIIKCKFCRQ
# HTR1E antagonist: antagonists of human 5-HT1E serotonin receptor. inhibition, % at 6 µM. AID 571. CHO 5-HT1E Ga15 NFAT-bla reporter, FRET, antagonist. hit rate 0.99% among 65,000;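 active = inhibition above a set limit, the mean inhibition across every tested compound plus 3 SD, cut at about 29% in these data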;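 note: signal is the 460 over 535 nm emission ratio of beta-lactamase substrate; 0% = agonist plus DMSO wells and 100% = wells without agonist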
# 5HT1a antag: antagonists of human 5-HT1a serotonin receptor; P08908; CHO 5-HT1a Ga15 NFAT-bla reporter, antagonist mode; inhibition, % at 10 µM; hit rate 0.68% among 62,000; AID 612;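 active = inhibition above the mean of all tested compounds plus 3 SD, cut at about 43% in these data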;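 note: receptor stimulated by 5-CT agonist at 100 nM near EC80; beta-lactamase reporter measured by ratiometric fluorescence of a cleavable substrate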
# The depositor's hits bear a star; / = no result shown.
SMILES,Her2 expr inh,5HT1E ag,5HT1a ag,HTR1E antagonist,5HT1a antag
O=C(NCCc1c[nH]c2ccccc12)C1CCN(c2nnc(N3CCCC3=O)s2)CC1,59.0,46.4*,-0.4,-8.2,5.8
CCN1CCc2c(C#N)c(N3CCCCC3)nc(N3CCOCC3)c2C1,-21.9*,0.2,-4.2,11.6,/
O=S(=O)(NC1CCc2ccccc21)c1ccc(S(=O)(=O)N2CCCC2)cc1 (configuration not stated),91.9,-1.4,-5.6,27.3,13.4
CCN(CC)C(=O)CSc1nc2ccccc2c(=O)n1CC1CCCCC1,96.9,-0.1,4.4,36.8*,/
COc1ccccc1N1CCN(CCc2n[nH]c(=S)n2-c2ccccc2)CC1,93.8,30.3*,2.3,2.9,69.2*
CCOC(=O)N1CCN(C(=O)Cc2ccsc2)CC1,81.6,-1.3,-2.6,0.0,9.9
Fc1ccccc1N1CCN(c2ncnc3[nH]ncc23)CC1,110.1,-0.6,309.9*,4.9,-8.0
CCOc1ccccc1N1CCN(Cc2ccc(OC)c(OC)c2)CC1,-19.9*,20.1*,-1.9,-2.6,57.2*
COC(=O)c1ccccc1NC(=O)CSc1nc(-c2ccco2)cc(C(F)(F)F)n1,49.5,-1.3,-1.8,50.1*,27.9
CCCn1c(C)cc(C(=O)COc2ncnc3sccc23)c1C,103.4,0.0,-2.6,-9.9,-1.9
C=C(C)Cn1c(-c2ccc(OC)cc2)nc2ccccc21,-20.1*,-0.9,-0.8,12.2,/
OCCN1CCN(C(c2cccs2)c2ccc3cccnc3c2O)CC1 (configuration not stated),48.1,-1.1,-3.0,6.8,22.2
CCOC(=O)N1CCN(C(=O)CCSc2ccccc2)CC1,104.1,-0.5,2.1,-3.0,5.0
CCCCCn1c(NCc2ccco2)nc2ccccc21,71.5,22.5*,-1.4,16.7,19.3
COc1ccc(-c2noc(-c3ccccc3C(=O)Nc3cccc(OC)c3)n2)cc1,83.2,-0.8,0.3,-6.5,37.2
COc1ccc(-c2cnnn2-c2ccc(NC(=O)c3ccco3)cc2)cc1OC,104.4,-0.3,0.7,47.0*,7.3
O=C(CC1Sc2ncnn2C1=O)Nc1ccc(Br)cc1 (configuration not stated),83.2,-0.5,0.0,-11.0,7.0
Cc1ccc(S(=O)(=O)c2c(C)nn(C(C)(C)C)c2OC(=O)c2ccco2)cc1,84.2,0.6,-3.1,-7.6,-5.7
O=C(c1ccccc1)N(CCN1CCOCC1)C1(C(=O)Nc2ccccc2)CCCCC1,88.6,-0.5,0.1,-3.2,15.5
O=C1CN(C(=O)OCc2ccccc2)c2ccccc2N1,85.1,-0.2,-0.8,48.4*,-15.2
O=C(Nc1ccon1)c1csc2c1CCCC2,93.4,8.9*,-1.5,-9.9,-18.5
O=c1[nH]c(Nc2nc3ccccc3o2)nc2c1CCCC2,-3.3*,0.0,-1.0,-7.6,-10.3
CC(C)(C)NCC(O)COc1ccccc1C(C)(C)C (configuration not stated),77.4,0.4,-1.7,4.6,80.1*
Cc1ccc(N(CC(=O)NC2CC3CCC2C3)S(C)(=O)=O)cc1C (configuration not stated),-28.3*,-1.6,1.6,-0.8,-5.7
COc1ccc(CNCCNC(=O)c2nonc2N)cc1OC,100.0,-0.2,-1.7,2.7,-3.0
SMILES,Her2 expr inh,5HT1E ag,5HT1a ag,HTR1E antagonist,5HT1a antag
CS(=O)(=O)c1nc(-c2cccs2)cc(C(F)(F)F)n1,-24.0*,2.2,-13.0,106.0*,110.5*
Cn1c(=O)oc2cc(S(=O)(=O)N3CCN(c4ccccn4)CC3)ccc21,101.5,0.8,35.0*,-12.8,-1.3
CCc1nn(C(C)C(=O)Nc2cccc(C)c2C)c(=O)c2cc3occc3n12 (configuration not stated),51.0,0.0,0.0,0.1,8.6
Cc1ccc(S(=O)(=O)Nc2cccc3ncccc23)s1,-5.5*,0.8,-3.2,81.0*,64.2*
COc1ccccc1N1CCN(C(c2ccc(C)cc2)c2nnnn2C(C)C)CC1 (configuration not stated),116.3,-0.1,-2.9,-1.1,31.4
CCN(CC)S(=O)(=O)c1cccc(C(=O)OCc2cc(=O)n3nc(C)sc3n2)c1,81.5,0.0,-2.0,-3.5,0.5
COc1cccc(NC(=O)CSc2nc3n[nH]c(C)c3c(=N)n2-c2cccc(OC)c2)c1,65.3,1.3,1.8,33.5*,-11.1
CCOc1ccc(Nc2nc3c(c(=O)[nH]2)CCCC3)cc1,118.0,0.2,-1.6,-10.6,4.6
O=C(COC(=O)c1ccco1)Nc1cccc(Br)c1,116.1,0.5,0.2,7.5,5.9
CC1CCc2c(sc3ncnc(N4CCOCC4)c23)C1 (configuration not stated),-29.4*,/,/,/,/
CCN(CC)S(=O)(=O)c1ccc(Nc2cc(C)nc3ncnn23)cc1,74.2,0.8,0.5,-0.1,-0.7
COc1ccc(OC)c(NC2c3ccccc3C(=O)N2c2cccnc2)c1 (configuration not stated),92.7,0.1,-0.7,9.9,12.1
COCC(=O)Nc1cccc(Br)c1,93.0,0.2,20.2*,-8.7,1.4
CC1=C(C(=O)OCC(C)C)C(c2ccc(F)cc2)NC(=O)N1 (configuration not stated),101.7,0.8,-0.8,3.2,7.5
O=C(C1CCCN1C(=O)c1cccs1)N1CCc2ccccc21 (configuration not stated),104.7,0.0,-1.9,-0.7,5.8
Cc1ccc(NC(=O)Cn2nnc(C(=O)Nc3ccc(C)c(C)c3)c2N)cc1,116.0,1.3,-2.2,36.5*,12.6
Cc1ccc(Cn2c(Sc3nnc(C)s3)nc3c2c(=O)[nH]c(=O)n3C)cc1,118.2,-0.2,-0.6,40.6*,-4.4
Cc1c(Br)cc(C(=O)OC2CCN(C)CC2)c(C)c1C,139.3,-0.1,0.1,-4.9,-9.0
CCN(CCCNC(=O)CN1C(=O)COc2ccccc21)c1cccc(C)c1,88.5,0.2,-0.6,0.5,6.3
CCc1nc2sc(C)c(C)c2c(=O)n1CCO,99.3,-0.3,-7.3,4.0,-2.9
Cc1nc(NCc2ccco2)c2c3c(sc2n1)CCC3,61.2,0.2,-2.0,13.9,53.8*
CCCn1c(NC(=O)c2ccccc2)nc2ccccc21,87.7,-0.1,-0.3,-10.1,34.0
O=C(NCc1ccco1)C1CCN(C(=O)c2cc3sccc3n2Cc2ccc(Cl)cc2)CC1,37.4,-0.7,0.5,0.2,44.9*
CCOc1ccccc1NC(=O)CN(c1ccc(OC)cc1)S(=O)(=O)c1c(C)noc1C,92.3,-0.5,-1.1,68.1*,35.1
CCOc1ccc(N(CC(=O)OC)S(=O)(=O)c2ccc(OC)c(OC)c2)cc1,113.8,-0.4,-2.8,7.0,5.0
N=c1sccn1CC(=O)Nc1cccc(Oc2ccccc2)c1,121.1,-0.2,-4.8,11.2,46.2*
Cc1ccc(NC(=O)c2cc(-c3cccc(O)c3)on2)cc1C,83.7,0.1,0.4,-13.2,7.9
